According to ChEMBL document CHEMBL4513141, “CO-ADD screening of NIH (USA) - Clinical Collection” (2021):
Measured potencies and affinities stand elsewhere.

Key:
Klebsiella pneumoniae = conditions: Concentration 20 uM; ASSAY_TEST Inhibition of Bacterial Growth; detection method Absorption (OD600); MEDIA CAMHB; plate type 384well; NBS; CORNING #3640; time 18 hr
Candida albicans = conditions: 20 µM
Cryptococcus neoformans = conditions: Concentration 20 uM; ASSAY_TEST Inhibition of Fungal Growth; detection method Resazurin; Absorption (OD600-OD570); plate type 384well; NBS; CORNING #3640

| Structure (SMILES) | Inhibition (Klebsiella pneumoniae) | Inhibition (Candida albicans) | Inhibition (Cryptococcus neoformans) |
| --- | --- | --- | --- |
| CCC1=C[C@H]2CN(C1)Cc1c([nH]c3ccccc13)[C@@](C(=O)OC)(c1cc3c(cc1OC)N(C)[C@H]1[C@@](O)(C(=O)OC)[C@H](OC(C)=O)[C@]4(CC)C=CCN5CC[C@]31[C@@H]54)C2.O=C(O)C(O)C(O)C(=O)O.O=C(O)C(O)C(O)C(=O)O | 8.46% | 4.55% | -7.91% |
| Cc1ccccc1C(OCCN(C)C)c1ccccc1.Cl (configuration not stated) [ORPHENADRINE HYDROCHLORIDE] | 11.73% | 1.54% | -6.53% |
| CC12CC3CC(C)(C1)CC(N)(C3)C2.Cl [MEMANTINE HYDROCHLORIDE] | 12.73% | 4.09% | -0.08% |
| CC(C)(C)NC(=O)[C@H]1CC[C@H]2[C@@H]3CC[C@H]4NC(=O)C=C[C@]4(C)[C@H]3CC[C@]12C [FINASTERIDE] | -7.24% | 0.68% | -1.89% |
| CC1=C(CC(=O)O)c2cc(F)ccc2/C1=C\c1ccc([S+](C)[O-])cc1 (configuration not stated) | 14.02% | 3.98% | -1.21% |
| COc1cc(C)c(/C=C/C(C)=C/C=C/C(C)=C/C(=O)O)c(C)c1C [ACITRETIN] | 7.64% | 3.07% | -7.56% |
| Cc1[nH]c(=O)c(C#N)cc1-c1ccncc1 [MILRINONE] | 13.45% | 3.54% | -6.55% |
| CS(=O)(=O)c1ccc(C2=C(c3ccccc3)C(=O)OC2)cc1 [ROFECOXIB] | 8.3% | 2.84% | -2.65% |
| C[C@H]1C[C@@H]2[C@H]([C@@H](O)C[C@@]3(C)[C@H]2CC[C@]3(O)C(=O)CO)[C@@]2(C)C=CC(=O)C=C12 [METHYLPREDNISOLONE] | 20.28% | 2.95% | -7.56% |
